Data taken from PubChem BioAssay (NCATS).
Records with an inconclusive call do not appear. The source made the active and inactive calls. Calls come from the whole dose curve; as a rule, active = well fitted inhibition curve with a large enough effect; inconclusive = small, poorly fitted or top-dose-only effect; inactive = flat fitted curve, though single readings scatter.

test system: CRL-7250; test: qHTS assay to identify novel small-molecules to repurpose for Merkel cell carcinoma treatment (AID 1296009); conditions: MCC and control cell lines, CellTiter-Glo viability, 72 h; series mostly up to 44.8 µM; note: nearly all actives have a fitted effect of over 60% in size
Procedure, shortened: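 Viability readout: ATP luminescence (CellTiter-Glo) after 72 hr drug exposure at 37 degree celsius. Dose-response format was 8 points for NPC and 11 points for MIPE; data normalized to in-plate controls.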

Compound | outcome
Cc1nc2n(c(=O)c1CCN1CCC(c3noc4cc(F)ccc34)CC1)CCC[C@H]2O | inactive [at 17.4 µM]
CN1CCN(CCCN2c3ccccc3Sc3ccc(Cl)cc32)CC1 | inactive
CC(CN(C)C)CN1c2ccccc2CCc2ccccc21 (stereo not given) | inactive
CO/N=C1\CN(c2nc3c(cc2F)c(=O)c(C(=O)O)cn3C2CC2)CC1CN (stereo not given) | inactive
O=NN(CCCl)C(=O)NCCCl | inactive
Cc1[nH]cnc1CN1CCc2c(c3ccccc3n2C)C1=O | inactive
CN(N=O)C(=O)N[C@@H]1[C@@H](O)[C@H](O)[C@@H](CO)O[C@@H]1O | inactive
CN(C)c1ccc(O)c2c1C[C@H]1C[C@H]3[C@H](N(C)C)C(=O)C(C(N)=O)=C(O)[C@@]3(O)C(=O)C1=C2O | inactive
C[C@H]1O[C@H](O[C@H]2[C@H](O)[C@@H](O)[C@@H](O[C@H]3[C@H](O)[C@@H](O)[C@H](O)O[C@@H]3CO)O[C@@H]2CO)[C@H](O)[C@@H](O)[C@@H]1N[C@H]1C=C(CO)[C@@H](O)[C@H](O)[C@H]1O | inactive
C[C@@H]1CC(=O)NN=C1c1ccc(NN=C(C#N)C#N)cc1 | inactive
CC12CC3CC(C)(C1)CC(N)(C3)C2 | inactive
CC(S)C(=O)NCC(=O)O (stereo not given) | inactive
CC1(C)S[C@@H]2[C@H](NC(=O)Cc3ccccc3)C(=O)N2[C@H]1C(=O)O (tested in a mixture with another compound) | inactive
CCOc1ccc2ccccc2c1C(=O)N[C@@H]1C(=O)N2[C@@H]1SC(C)(C)[C@@H]2C(=O)O | inactive
CN1CCC(=C2c3ccccc3C=Cc3ccccc32)CC1 | inactive
CCC1C(=O)OCC1Cc1cncn1C (stereo not given) | inactive
Cc1ccc(C)c(OCCCC(C)(C)C(=O)O)c1 | inactive
CN(C)c1nc(N(C)C)nc(N(C)C)n1 | inactive
Cc1ccnc2c1NC(=O)c1cccnc1N2C1CC1 | inactive
OCCN(CCO)c1nc(N2CCCCC2)c2nc(N(CCO)CCO)nc(N3CCCCC3)c2n1 | inactive

Compound | outcome
CCN(CCO)CCCC(C)Nc1ccnc2cc(Cl)ccc12 (stereo not given) | inactive [at 4.96 µM]
Cc1ccccc1C(OCCN(C)C)c1ccccc1 (stereo not given) | inactive
C[C@H]1c2cccc(O)c2C(O)=C2C(=O)[C@]3(O)C(O)=C(C(N)=O)C(=O)[C@@H](N(C)C)[C@@H]3[C@@H](O)[C@@H]21 | inactive
CCCN[C@H]1CCc2nc(N)sc2C1 | inactive
Cc1ccc(-c2cc(C(F)(F)F)nn2-c2ccc(S(N)(=O)=O)cc2)cc1 | inactive
NC12CC3CC(CC(C3)C1)C2 | inactive
CC(C(=O)O)c1cccc(C(=O)c2ccccc2)c1 (stereo not given) | inactive
O=C1[C@H](CC[C@H](O)c2ccc(F)cc2)[C@@H](c2ccc(O)cc2)N1c1ccc(F)cc1 | inactive
CN1CCC[C@@H]1Cc1c[nH]c2ccc(CCS(=O)(=O)c3ccccc3)cc12 | inactive
COc1cc(C(C)=O)ccc1OCCCN1CCC(c2noc3cc(F)ccc23)CC1 | inactive
COc1ccccc1OCC(O)COC(N)=O (stereo not given) | inactive
O=C(O)CCNC(=O)c1ccc(N=Nc2ccc(O)c(C(=O)O)c2)cc1 | inactive
Cc1[nH]c(=O)c(C#N)cc1-c1ccncc1 | inactive
CNCCc1ccccn1 | inactive
O=c1n(CCCN2CCN(c3cccc(Cl)c3)CC2)nc2ccccn12 | inactive
Cc1cnc(C(=O)NCCc2ccc(S(=O)(=O)NC(=O)NC3CCCCC3)cc2)cn1 | inactive
O=C1N=C(O)CN1/N=C/c1ccc(-c2ccc([N+](=O)[O-])cc2)o1 | inactive
CC(=O)OCC(CCn1cnc2cnc(N)nc21)COC(C)=O | inactive
O=C1NC(=O)C(c2ccccc2)(c2ccccc2)N1 | inactive
C1N2CN3CN1CN(C2)C3 | inactive
